# Shown is part of a subset that was picked to be rich in the strongest signals.
# How the values were obtained:
# Experiment in all cases: glycan array binding signal (z-score within array); higher = stronger binding
# Details in all cases: glycan notation: IUPAC condensed, linker removed
# [1] = molecular target: GlcNAc(b1-3)Gal(b1-4)GlcNAc(b1-3)Gal(b1-4)GlcNAc(b1-2)[GlcNAc(b1-3)Gal(b1-4)GlcNAc(b1-3)Gal(b1-4)GlcNAc(b1-6)]Man(a1-6)[GlcNAc(b1-3)Gal(b1-4)GlcNAc(b1-3)Gal(b1-4)GlcNAc(b1-2)Man(a1-3)]Man(b1-4)GlcNAc(b1-4)[Fuc(a1-6)]GlcNAc
# Method in brief: (§1)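 Glycan array binding is given as a within-array Z-score, which can be read as non-binding when negative. The arrays, 3228 of them, came from the Consortium for Functional Glycomics database and were retained only where the protein sequence was available. Z-scores were averaged across arrays of the same protein sequence at different concentrations or buffers and across linkers.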
# [2] = molecular target: GlcNAc(b1-3)Gal(b1-4)GlcNAc(b1-3)Gal(b1-4)GlcNAc(b1-3)Gal(b1-4)GlcNAc(b1-2)Man(a1-3)[GlcNAc(b1-3)Gal(b1-4)GlcNAc(b1-3)Gal(b1-4)GlcNAc(b1-3)Gal(b1-4)GlcNAc(b1-2)Man(a1-6)]Man(b1-4)GlcNAc(b1-4)GlcNAc
# Method in brief: as §1
# [3] = molecular target: GlcNAc(b1-3)Gal(b1-4)GlcNAc(b1-3)Gal(b1-4)GlcNAc(b1-3)Gal(b1-4)GlcNAc(b1-2)[GlcNAc(b1-3)Gal(b1-4)GlcNAc(b1-3)Gal(b1-4)GlcNAc(b1-3)Gal(b1-4)GlcNAc(b1-6)]Man(a1-6)[GlcNAc(b1-3)Gal(b1-4)GlcNAc(b1-3)Gal(b1-4)GlcNAc(b1-3)Gal(b1-4)GlcNAc(b1-2)Man(a1-3)]Man(b1-4)GlcNAc(b1-4)[Fuc(a1-6)]GlcNAc
# Method in brief: as §1
# [4] = molecular target: GlcNAc(b1-3)Gal(b1-4)GlcNAc(b1-3)Gal(b1-4)GlcNAc(b1-3)Gal(b1-4)GlcNAc(b1-3)Gal(b1-4)GlcNAc(b1-2)[GlcNAc(b1-3)Gal(b1-4)GlcNAc(b1-3)Gal(b1-4)GlcNAc(b1-3)Gal(b1-4)GlcNAc(b1-3)Gal(b1-4)GlcNAc(b1-6)]Man(a1-6)[GlcNAc(b1-3)Gal(b1-4)GlcNAc(b1-3)Gal(b1-4)GlcNAc(b1-3)Gal(b1-4)GlcNAc(b1-3)Gal(b1-4)GlcNAc(b1-2)Man(a1-3)]Man(b1-4)GlcNAc(b1-4)[Fuc(a1-6)]GlcNAc
# Method in brief: as §1
# [5] = molecular target: GlcNAc(b1-3)Gal(b1-4)GlcNAc(b1-3)Gal(b1-4)GlcNAc(b1-3)GalNAc
# Method in brief: as §1
# [6] = molecular target: GlcNAc(b1-3)Gal(b1-4)GlcNAc(b1-6)[GlcNAc(b1-3)Gal(b1-3)]GalNAc
# Method in brief: as §1
# [7] = molecular target: GlcNAc(b1-4)GlcNAc(b1-4)GlcNAc(b1-4)GlcNAc(b1-4)GlcNAc
# Method in brief: as §1
# [8] = molecular target: GlcNAc6S(b1-3)Gal(b1-4)GlcNAc
# Method in brief: as §1
# [9] = molecular target: Man(a1-2)Man(a1-2)Man(a1-6)[Man(a1-3)]Man
# Method in brief: as §1
# Man(b1-4)GlcNAc = molecular target: Man(b1-4)GlcNAc
# Method in brief: as §1
# [10] = molecular target: Neu5Ac(a2-3)Gal(b1-3)GalNAc(b1-4)[Neu5Ac(a2-3)]Gal(b1-4)Glc
# Method in brief: as §1
# [11] = molecular target: Neu5Ac(a2-3)Gal(b1-3)[GlcNAc(b1-6)]GalNAc
# Method in brief: as §1
# [12] = molecular target: Neu5Ac(a2-3)Gal(b1-3)[Neu5Ac(a2-6)]GalNAc
# Method in brief: as §1
# [13] = molecular target: Neu5Ac(a2-3)Gal(b1-3)]Neu5Ac(a2-3)Gal(b1-4)]GlcNAc
# Method in brief: as §1
# [14] = molecular target: Neu5Ac(a2-3)Gal(b1-4)GlcNAc(b1-2)Man
# Method in brief: as §1
# [15] = molecular target: Neu5Ac(a2-3)Gal(b1-4)GlcNAc(b1-2)Man(a1-3)[Neu5Ac(a2-3)Gal(b1-4)GlcNAc(b1-2)Man(a1-6)]Man(b1-4)GlcNAc(b1-4)[Fuc(a1-6)]GlcNAc
# Method in brief: as §1
# [16] = molecular target: Neu5Ac(a2-3)Gal(b1-4)GlcNAc(b1-2)Man(a1-3)[Neu5Ac(a2-6)Gal(b1-4)GlcNAc(b1-2)Man(a1-6)]Man(b1-4)GlcNAc(b1-4)GlcNAc
# Method in brief: as §1
# [17] = molecular target: Neu5Ac(a2-3)Gal(b1-4)GlcNAc(b1-2)[Neu5Ac(a2-3)Gal(b1-4)GlcNAc(b1-6)]Man(a1-6)[Neu5Ac(a2-3)Gal(b1-4)GlcNAc(b1-2)Man(a1-3)][GlcNAc(b1-4)]Man(b1-4)GlcNAc(b1-4)GlcNAc
# Method in brief: as §1
# [18] = molecular target: Neu5Ac(a2-3)Gal(b1-4)GlcNAc(b1-3)Gal(b1-4)[Fuc(a1-3)]GlcNAc
# Method in brief: as §1
# Neu5Ac(a2-6)Gal = molecular target: Neu5Ac(a2-6)Gal
# Method in brief: as §1
# [19] = molecular target: Neu5Ac(a2-6)Gal(b1-4)GlcNAc(b1-2)Man(a1-3)[Gal(b1-4)GlcNAc(b1-2)Man(a1-6)]Man(b1-4)GlcNAc(b1-4)GlcNAc
# Method in brief: as §1
# [20] = molecular target: Neu5Ac(a2-6)Gal(b1-4)GlcNAc(b1-3)Gal(b1-4)[Fuc(a1-3)]GlcNAc(b1-3)Gal(b1-4)[Fuc(a1-3)]GlcNAc
# Method in brief: as §1
# [21] = molecular target: Neu5Ac(a2-6)Gal(b1-4)GlcNAc6S
# Method in brief: as §1
# [22] = molecular target: Neu5Ac(a2-8)Neu5Ac(a2-3)Gal(b1-3)GalNAc(b1-4)[Neu5Ac(a2-3)]Gal(b1-4)Glc
# Method in brief: as §1
binder,measurement,setting,value
Pwp4 (Candida glabrata) (protein) MGSSHHHHHHSSGLVPRGSHMASVGNPITVSNVCSFPKNWHRTAGFRALTARLGIGIQSDSYKELLNYPGTFQLTTQQSSTTKPNFQISGLVGNIYGLTIVPSYLLVELTGYFVPPVSGEYTFSLEGSDDAAIIFIANPSTFKCGHVEDWPTAYDNDVTVTESIHATRTIYMIEGVAYPIRIAYYNGLSLGKLQASFTDPEGVKRVDWNGYIWRYDSCDTCSYV,glycan array binding signal (z-score),[1],4.62
same,glycan array binding signal (z-score),[2],1.16
same,glycan array binding signal (z-score),[3],5.36
same,glycan array binding signal (z-score),[4],4.3
same,glycan array binding signal (z-score),[5],-0.617
same,glycan array binding signal (z-score),[6],-0.359
same,glycan array binding signal (z-score),[7],-0.442
same,glycan array binding signal (z-score),[8],-0.195
same,glycan array binding signal (z-score),[9],-0.597
same,glycan array binding signal (z-score),Man(b1-4)GlcNAc,-0.403
same,glycan array binding signal (z-score),[10],-0.275
same,glycan array binding signal (z-score),[11],3.89
same,glycan array binding signal (z-score),[12],-0.221
same,glycan array binding signal (z-score),[13],-0.455
same,glycan array binding signal (z-score),[14],-0.174
same,glycan array binding signal (z-score),[15],1.34
same,glycan array binding signal (z-score),[16],0.37
same,glycan array binding signal (z-score),[17],9.42
same,glycan array binding signal (z-score),[18],-0.414
same,glycan array binding signal (z-score),Neu5Ac(a2-6)Gal,0.575
same,glycan array binding signal (z-score),[19],1.01
same,glycan array binding signal (z-score),[20],-0.388
same,glycan array binding signal (z-score),[21],-0.336
same,glycan array binding signal (z-score),[22],-0.601
